HT1080NT lethal – kills 2HG-producing HT-1080-NT fibrosarcoma cells | HT-1080-NT fibrosarcoma viability, CellTiter-Glo ATP luminescence, 48 h | Potency, µM (doses to about 46.1 µM), most hits filed as cytotoxic | hit rate 1.6% among 360,000 | AID 686970;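 further: NT is the 2HG producing partner of a matched IDH1 knockdown line; nearly all actives have a fitted effect of over 55% in size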
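Fibrosarcoma NT cells, 750 per well in 5% FBS RPMI, were exposed to compound for 48 hours. Viability: CellTiter-Glo luminescence.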
HepG2 viability – HepG2 cytotoxicity, counter-screen for TGF-b inhibitors; HepG2 CAGA-GFP viability, ATP luminescence, 18 h; Potency, µM (series often up to 46.1 µM), usual class: cytotoxic; hit rate 0.76% among 410,000; AID 588856
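HepG2 CAGA-GFP cells (1000/well, DMEM with 1% FBS) received compound, then TGF-beta at 500 pg/mL final, and were incubated 18 hours at 37 degrees C. Viability was read by CellTiter-Glo luminescence. Media-only wells were set as complete cell-killing and DMSO as no toxicity.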
TGFb SMAD3 inh – inhibitors of TGF-b signaling; AID 588855; HepG2 CAGA-GFP TGF-b/SMAD3 reporter, GFP fluorescence, 18 h; TGF-beta stimulated, 500 pg/mL final; Potency, µM (doses to about 46.1 µM), actives largely listed as inhibitors; hit rate 1.2% among 410,000; further: nearly all actives have a fitted effect of over 65% in size
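Read-out: total well GFP (ex488/em500-530) summed from mean per-cell fluorescence. Cells: HEPG2 CAGA-GFP, 1% FBS DMEM, 18 h at 37 degrees C with 500 pg/mL final TGF-beta. Unstimulated wells served as the full-inhibition control; stimulated DMSO wells = 0%.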
IL1B secr inh – inhibitors of inflammasome signaling (IL-1 beta secretion) | THP-1 LPS/ATP IL-1B secretion, AlphaLISA, 16 h; active compounds read low | activity change, % at 57.5 µM | hit rate 4.7% among 360,000 | AID 743279; in the data active means activity change below about -50%; inconclusive means mostly about -30% to -49%
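THP-1 cells pretreated 1 hr with compounds (up to 57.5 uM final), then stimulated with LPS (250 ng/mL final) plus ATP (1.25 mM final); secreted IL-1B measured by AlphaLISA after 16 hr, decreased signal indicating inhibition.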
HT1080 IDH1KD tx – kills HT-1080 cells with IDH1 knockdown; HT-1080 IDH1 knockdown viability, ATP luminescence, 48 h; Potency, µM (series often up to 46.1 µM), actives largely listed as cytotoxic; hit rate 2% among 360,000
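Viability of IDH1-knockdown HT-1080 fibrosarcoma cells was assessed by CellTiter-Glo after 48 h at 37 °C with titrated compound; concentration-effect curves were classified by fit quality and response size.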
Giardia kill – kills Giardia lamblia; activity change, % at 7.66 µM, hits read low; Giardia lamblia trophozoite viability; AID 540267; hit rate 0.15% among 340,000; in the data active means activity change below about -80%; inconclusive means between about -30% and that limit;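 further: parasites exposed to compound for two days anaerobically before the ATP read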
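Compounds were tested on trophozoites seeded at 100 cells/well and held 48 hrs at 37 deg C anaerobically. An ATP-based luminescent kit measured the remaining live cells.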
Numbers stand for hits; i = inactive; ? = inconclusive; nt = not tested or not shown. Compounds with a hit are over-represented: about 6.5% of the library has one in this group of screens. Unless noted, the call rests on the fitted dose curve; in most records, active means well fitted curve in the direction sought with a large enough effect; inconclusive means small, poorly fitted or top-dose-only effect, or another doubt; inactive means no such curve, though single readings can be large; an effect the other way counts as inactive or inconclusive.

SMILES | HT1080NT lethal | HepG2 viability | TGFb SMAD3 inh | IL1B secr inh | HT1080 IDH1KD tx | Giardia kill
Cc1nc2ccc(NC(=O)c3cccs3)cc2c(=O)n1Cc1ccc(Cl)cc1 | 6.3µM | i | ? | -92 | ? | i
CC(=O)c1sc(NC(=O)CCS(=O)(=O)c2ccc(F)cc2)nc1C | ? | i | ? | -94 | ? | nt
CCOC(=O)c1cccc2c1-c1ccccc1/C2=N/O | ? | i | ? | -54 | ? | i
N#CC(C#N)=c1ccc2c(c1)NC1(CCCCC1)N=2 | ? | i | ? | -104 | 23µM | i
COc1ccc([C@H]2CC(=O)C=C(c3c(OC)cccc3OC)C2)cc1 | 4.61µM | i | i | i | 5.8µM | i
CC(Cc1ccc(O)c(O)c1)C(C)Cc1ccc(O)c(O)c1 (stereo unspecified) | i | i | i | -74.6 | ? | i
N#C/C(=C\c1cccnc1)c1nc2ccccc2[nH]1 | ? | i | i | i | ? | i
COC(=O)Nc1nc(-c2ccccc2)c(C(=O)c2ccc(Cl)cc2)s1 | ? | i | ? | i | ? | i
O=C(CN1c2ccccc2Sc2ccccc21)NNC(=O)Nc1ccc(Cl)cc1 | 23.1µM | i | ? | -80.1 | 20.6µM | i
Cc1ccc(SC[C@H](C)CN2CC[C@H](NC(=O)OCc3ccccc3)CCC2=O)cc1 | i | i | i | i | i | i
Cc1ccnc(NC(=O)CN(C)S(=O)(=O)c2cccc3nsnc23)c1 | i | i | i | i | i | i
COc1ccc2cc(C(=O)/C=C/c3cc(OC)c(O)c(OC)c3)ccc2c1 | 20.6µM | 17.8µM | ? | -98.3 | 16.4µM | i
CCCCN(CC)CCCNC(=O)c1cc2cc3ccc(OC)cc3nc2o1 | i | i | i | -50.4 | i | i
Fc1ccccc1CNCCCSc1nnnn1-c1ccccc1 | nt | i | ? | nt | nt | nt
COc1cc(C(=S)N2CCOCC2)cc(OC)c1OS(=O)(=O)c1ccc(Cl)cc1 | i | i | i | i | i | i
CCCN(CC(=O)Nc1ccccc1C)C(=O)C1CC(=O)N(c2ccccc2C(C)CC)C1 (stereo unspecified) | i | i | i | i | i | i
COC(=O)Nc1ccc(S(=O)(=O)N2c3ccccc3CCC2C)cc1 (stereo unspecified) | 2.82µM | i | ? | i | ? | i
O=C(CSc1nnc(-c2ccncc2)o1)c1ccc2c(c1)OCCO2 | i | i | i | i | i | i
CCCCN1C(=O)/C(=C/C=C2\Oc3ccccc3N2CC)SC1=S | i | i | i | i | i | i
Cc1cc(S(=O)(=O)N2CCN(CC(=O)N(C)Cc3ccccc3)CC2)ccc1Br | i | i | i | ? | i | i
COc1ccc2c(c1)CCCN2C(N)=Nc1ccc(Cl)cc1 | i | i | i | -62.9 | ? | i
CC(C)=NNc1nc2c(c(=O)[nH]c(=O)n2C)n1CCCc1ccccc1 | i | i | i | i | ? | i
CCOc1ccccc1NC(=O)C1CCN(S(=O)(=O)c2c(C)noc2C)CC1 | i | i | i | i | i | i
CC(C)n1c(SCC(=O)Nc2nc3ccccc3s2)nc2c1c(=O)n(C)c(=O)n2C | i | i | i | -52 | i | i
O=c1cc(-c2ccncc2)oc2c1ccc1ccccc12 | i | i | ? | -83 | i | i
SMILES | HT1080NT lethal | HepG2 viability | TGFb SMAD3 inh | IL1B secr inh | HT1080 IDH1KD tx | Giardia kill
CN(C(=O)c1ccc(NC(=O)Cc2ccc(NC(=O)C3CCN(C(=O)C4CCCC4)CC3)cc2)cc1)C1CC1 | i | i | ? | -71 | i | i
COc1cccc2c3c(c(C)nc12)CC(C)O3 (stereo unspecified) | i | i | i | i | i | i
O=[N+]([O-])c1ccc(-c2nc3ccc([N+](=O)[O-])cc3[nH]2)cc1 | ? | i | ? | -91 | ? | i
CCOC(=O)Cn1nc(C)c(NC(=O)c2ccc(Cl)c([N+](=O)[O-])c2)c1C | i | i | i | -85 | i | i
Cc1ccccc1CN(C)c1ccc(S(=O)(=O)N2CCN(C)CC2)cn1 | i | i | i | i | i | i
CC(/C=C/c1ccc2c(c1)OCO2)=N/NC(=O)CNc1ccc(C)cc1 | ? | i | i | i | ? | i
O=C(NCc1cccnc1)c1c[nH]c2cc3c(cc2c1=O)OCCO3 | i | i | i | i | ? | i
CC1CCCCN1C(=O)Cn1cnc2c1c(=O)n(C)c(=O)n2C (stereo unspecified) | i | i | i | i | i | i
Cc1cc(Cl)cc(C)c1OCCNCc1ccccc1 | 18µM | i | i | -96 | ? | i
O=c1nc(/C=C/c2cc([N+](=O)[O-])ccc2Cl)cc(C(F)(F)F)[nH]1 | i | i | i | -94 | i | i
CCCC[C@@H]1Cc2[nH][nH]c(=O)c2[C@H](c2ccc(C(C)C)cc2)O1 | i | nt | nt | -64.6 | i | nt
Cc1nn(-c2ccccc2)c(C)c1C(=O)OC(C)C(=O)NC1CCCCC1 (stereo unspecified) | 21µM | i | i | ? | i | i
Nc1nc(Nc2ccccc2)nc(NC2CCCCC2)c1[N+](=O)[O-] | ? | i | i | -88 | ? | i
O=C1/C(=C/c2ccccc2)SC(=S)N1CCCC(=O)N1CCCCC1CCO (stereo unspecified) | i | i | ? | -59 | i | i
COc1ccc(C2c3c(-c4ccccc4O)n[nH]c3C(=O)N2CCc2ccc(OC)c(OC)c2)cc1 (stereo unspecified) | i | i | ? | -51 | ? | i
CCOC(=O)C1=C(C)N=C2SC(CC)C(=O)N2C1c1cccc(F)c1 (stereo unspecified) | i | i | i | i | i | i
Cc1cc(C)cc(C(=O)OCC(=O)NCc2cccs2)c1 | i | i | i | i | i | i
O=C(NCc1cccnc1)C(=O)NCC1CCCO1 (stereo unspecified) | i | i | i | i | i | i
COc1ccc(-c2[nH]c3ccccc3c2SCCN)cc1 | i | i | i | -59 | i | i
CN(C)CCCN(C(=O)CCS(=O)(=O)c1ccccc1)c1nc2cc3c(cc2s1)OCO3 | i | i | ? | -107 | i | i
COc1ccc(-c2[nH]ncc2/C=N\NC(=O)c2ccc(C(C)(C)C)cc2)cc1OC | i | i | i | i | ? | i
O=C(/C=C/c1ccc(Cl)cc1)NCCSc1ccccc1 | i | i | i | i | i | ?
CC(NC(=O)C1CC1)C(c1cccs1)N1CCOCC1 (stereo unspecified) | i | i | i | i | i | i
O=C(CCl)Nc1cn(-c2ccccc2)nc1-c1ccc(F)cc1 | 8.2µM | i | ? | -107.1 | 4.61µM | i

Compound activity deposited in PubChem BioAssay by National Center for Advancing Translational Sciences (NCATS).
